The campaign covered roughly 400,000 compounds. About 2,200 (0.55%) were called active. Another 1% or so got no clear call; they are omitted. Shown is part of a subset that was picked to be rich in actives. Entries that show only a call come without a potency. A number with no mark means an inactive call. Calls come from the whole dose curve; as a rule, active = well fitted inhibition curve with a large enough effect; inconclusive = small, poorly fitted or top-dose-only effect, or another doubt; inactive = no such curve, though single readings can be large or run the other way.
Molecular target: DNA polymerase kappa (Homo sapiens) (UniProt Q9UBT6)
Experiment: qHTS for Inhibitors of Polymerase Kappa
Conditions: purified Pol kappa, fluorescent DNA synthesis assay, 10 min; series mostly up to 107 µM
Method: The processing and repair of DNA interstrand crosslinks (ICL) in eukaryotic cells are extremely complex, potentially involving multiple DNA repair and damage tolerance pathways, including homologous recombination, nucleotide excision repair, translesion synthesis (TLS), and cell cycle checkpoints.
To that end, in a collaboration between the Oregon Health & Science University and the NIH Chemical Genomics Center a 1536-well high-throughput screen was developed. This fluorescent screen was assayed against the NIH Molecular Libraries Small Molecule Repository (MLSMR) to discover inhibitors of Pol Kappa.
NIH Chemical Genomics Center [NCGC]
NIH Molecular Libraries Probe Centers Network [MLPCN]
Assay Submitter (PI): Stephen Lloyd, Oregon Health & Science University
Three microliters of reagents (buffer in column 3 and 4 as negative control and 10 nM Pol kappa in columns 1, 2, and 5-48) were dispensed into a 1536-well black solid-bottom plate. Compounds (23 nL) were transferred via Kalypsys pin tool equipped with 1536-pin array. The plates were then incubated for 15 min at room temperature, and 1 uL substrate (50 nM final concentration) were then added to start the reaction and kinetically read twice at 0 min and 10 min on the Viewlux reader
Potency is the fitted concentration of half-maximal effect.

Chain of DNA polymerase kappa (Homo sapiens) (Q9UBT6 whole entry, looked up): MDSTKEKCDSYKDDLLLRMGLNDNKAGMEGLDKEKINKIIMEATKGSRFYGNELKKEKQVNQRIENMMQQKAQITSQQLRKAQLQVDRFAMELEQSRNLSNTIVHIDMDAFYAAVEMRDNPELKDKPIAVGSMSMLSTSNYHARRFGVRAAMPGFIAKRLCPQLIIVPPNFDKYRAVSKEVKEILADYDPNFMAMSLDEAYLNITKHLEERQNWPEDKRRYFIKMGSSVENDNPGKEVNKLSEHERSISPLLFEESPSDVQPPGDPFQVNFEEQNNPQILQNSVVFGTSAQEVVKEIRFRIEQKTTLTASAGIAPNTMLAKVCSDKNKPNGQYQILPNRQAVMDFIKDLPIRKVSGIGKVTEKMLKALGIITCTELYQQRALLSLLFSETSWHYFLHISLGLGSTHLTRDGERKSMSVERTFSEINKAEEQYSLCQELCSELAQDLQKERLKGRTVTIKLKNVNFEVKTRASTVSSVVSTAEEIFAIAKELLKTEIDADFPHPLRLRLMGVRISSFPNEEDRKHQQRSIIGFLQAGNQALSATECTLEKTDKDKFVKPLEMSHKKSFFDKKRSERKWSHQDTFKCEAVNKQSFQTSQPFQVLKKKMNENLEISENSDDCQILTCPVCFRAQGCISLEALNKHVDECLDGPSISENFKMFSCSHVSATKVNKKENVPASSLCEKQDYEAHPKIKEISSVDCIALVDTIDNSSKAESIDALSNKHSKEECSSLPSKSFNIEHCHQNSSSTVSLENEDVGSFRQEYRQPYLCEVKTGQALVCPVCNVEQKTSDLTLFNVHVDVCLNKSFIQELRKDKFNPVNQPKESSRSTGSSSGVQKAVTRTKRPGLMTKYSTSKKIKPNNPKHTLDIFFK

Structure (SMILES) | Potency | activity, negative = inhibition
Cc1cn([C@H]2CC(F)[C@@H](CO)O2)c(=O)[nH]c1=O (stereo partly specified) | – | -4.8% [at 19.4 µM]
CCOC(=O)C1CCCN(C(=O)c2ccc(CS(=O)(=O)c3ccc(Br)cc3)o2)C1 (stereo unspecified) | inactive | –
Cc1cc2oc(=O)cc(-c3ccccc3)c2c(C)c1/C=C/c1ccc(F)cc1 | inactive | –
COc1cccc2c1C(=O)c1c(O)c3c(c(O)c1C2=O)CC(O)(C(C)=NNC(=O)c1ccc(Cl)c(Cl)c1)CC3OC1CC(N)C(O)C(C)O1 (stereo unspecified) | 17.8 µM (active) | –
C[C@@H]1O[C@@H](OC[C@H]2O[C@@H](Oc3c(-c4ccc(O)cc4)oc4cc(O)cc(O)c4c3=O)[C@H](O)[C@@H](O)[C@@H]2O)[C@H](O)[C@H](O)[C@H]1O | inactive | –
Cc1ccc(/C=C/C(=O)OCC(=O)NCc2ccc(Cl)cc2)o1 | inactive | –
C=CCn1c(=S)[nH]c2scc(-c3ccco3)c2c1=O | 22.4 µM (active) | –
CC(C)(C(=O)NO)c1ccccc1 | inactive | –
COc1cc2nc(Cl)nc(NC3CC3)c2cc1OC | inactive | –
COc1cccc(-c2cc(=O)c3cc(NC(=O)c4ccc(C)cc4)ccc3[nH]2)c1 | inactive | –
Cc1c(S(=O)(=O)O)oc2c1C(=O)C(=O)c1c-2ccc2c1CCCC2(C)C | 35.5 µM (active) | –
COc1cccc(-c2nc(Nc3ccncc3)c3ccccc3n2)c1 | inactive | –
CC(C)=CCC/C(C)=C/CC/C(C)=C/CC/C(C)=C/CO | inactive | –
Cc1cccc(-c2cc(=O)c3cc(C)ccc3o2)c1 | – | -11.6% [at 19.4 µM]
CCOc1ccccc1C1NC(=O)NC(C)=C1C(=O)OCc1ccco1 (stereo unspecified) | inactive | –
CC(C)[C@H](CO)Nc1nc(Nc2cc(N)cc(Cl)c2)c2ncn(C(C)C)c2n1 | – | -6.51% [at 19.4 µM]
OCCN1CCN(CC/C=C2\c3ccccc3Sc3ccc(C(F)(F)F)cc32)CC1 | – | -8.78% [at 12 µM]
CN(C)c1ccc(/C=C/c2sc3ccccc3[n+]2CCCCBr)cc1 | inactive | –
Cc1cccc(C(=O)NC(=S)N2CCN(c3ccc([N+](=O)[O-])cc3)CC2)c1 | inactive | –
CC1C(O)CC2C(C(=O)O)=CO[C@@H](O[C@H]3OC(CO)C(O)C(O)C3O)C21 (stereo partly specified) | inactive | –
COc1ccc(NC(=O)COCc2cc(-c3ccco3)on2)cc1 | inactive | –
COc1ccc(-c2nc3cnc(Oc4ccccc4)nc3n(Cc3cccs3)c2=O)cc1 | inactive | –

Structure (SMILES) | Potency | activity, negative = inhibition
COCCn1c(=O)c(-c2ccc(OC)cc2)nc2cnc(Oc3cccc(Cl)c3)nc21 | inactive | –
CC(=O)Nc1ccc(S(=O)(=O)NC2(C(F)(F)F)C(=O)Nc3c2c(=O)[nH]c(=O)n3Cc2ccccc2)cc1 (stereo unspecified) | inactive | –
CC(=O)Oc1c2c(c3c(c1CC=C(C)C)O[C@@]14C(=CC5CC1C(C)(C)OC4(C/C=C(\C)C(=O)O)C5=O)C3=O)OC(C)(CCC=C(C)C)C=C2 (stereo partly specified) | 31.6 µM (active) | –
COc1cc2c(cc1OC)CC(=O)N(CCCN(C)C[C@H]1Cc3cc(OC)c(OC)cc31)CC2 | – | 3.96% [at 19.4 µM]
O=C(NC(=S)Nc1ncccn1)c1ccccc1Br | inactive | –
CSc1nnc(SCc2nc3sc(C(=O)O)c(C)c3c(=O)[nH]2)s1 | 25.1 µM (active) | –
CCOc1ccc(NC(=O)c2ncoc2-c2ccco2)cc1 | inactive | –
CC(=O)OC1CCC2(O)CC1(C)CCC1C2CC1(C)C (stereo unspecified) | inactive | –
CN(c1ccccc1)S(=O)(=O)c1ccc(Cl)c(C(=O)OCC(=O)NCc2ccco2)c1 | 79.4 µM (active) | –
COc1cc(OC)c2c(c1Cl)OC1(C2=O)C(O)=CC(=O)CC1C (stereo unspecified) | inactive | –
Cc1ccc(Cl)cc1NC(=O)CCS(=O)(=O)c1ccc(Br)s1 | inactive | –
CS(=O)c1ccc(/C=C2\C=Cc3ccccc32)cc1 (stereo unspecified) | inactive | –
COc1ccc(CC(N)C(=O)NC2C(O)[C@H](n3cnc4c(N(C)C)ncnc43)O[C@@H]2CO)cc1 (stereo partly specified) | – | 3.17% [at 19.4 µM]
COc1ccc(Oc2ncc3nc(C)c(=O)n(-c4ccccc4)c3n2)cc1 | inactive | –
COc1ccc(OCc2n[nH]c(=S)n2N)cc1 | inactive | –
O=P(O)(O)OC[C@H](O)CO | inactive | –
COc1ccc2[nH]c(C(=O)N/N=C/c3cc(OC)c(OC)c(OC)c3)cc2c1 | 50.1 µM (active) | –
COc1ccc(C[C@H](N)C(=O)N[C@@H]2[C@H](O)[C@H](n3cnc4c(N(C)C)ncnc43)O[C@@H]2CO)cc1 | – | -1.14% [at 12 µM]
CCCCC/C=C\C/C=C\CCCCCCCCCC(=O)O | – | 1.81% [at 19.4 µM]
CC1(C)O[C@@H]2C[C@@H]3[C@H]4C[C@@H](F)C5=CC(=O)C=C[C@]5(C)[C@@]4(F)[C@@H](O)C[C@]3(C)[C@]2(C(=O)CO)O1 | inactive | –
COc1ccc(OC)c2sc(N3CCN(C(=O)C4COc5ccccc5O4)CC3)nc12 (stereo unspecified) | inactive | –
COc1ccccc1-n1c(=S)[nH]c2c(sc(=S)n2-c2ccc(C)cc2C)c1=O | inactive | –

Structure (SMILES) | Potency | activity, negative = inhibition
COc1ccccc1CCn1c(=O)c(-c2cn(C)c3ccccc23)nc2cncnc21 | inactive | –
Cc1ccc(S(=O)(=O)N2CCCC2C(=O)OCc2nc3sc(C)c(C)c3c(=O)[nH]2)cc1 (stereo unspecified) | inactive | –
COC1=C/C(=C/c2c(N)n3nc(CC(=O)N4CCOCC4)sc3nc2=O)C=CC1=O | 79.4 µM (active) | –
COc1cc2nc(N3CCCN(C)CC3)nc(NC(C)C)c2cc1OC | inactive | –
CN1CCN(/[N+]([O-])=N/Oc2ccc([N+](=O)[O-])cc2[N+](=O)[O-])CC1 | inactive | –
N#Cc1c(N2CCCCC2)nc(N)c2c(N)nc(SCC(=O)O)cc12 | 39.8 µM (active) | –
CCOc1cccc2c1N[C@@H](c1ccc(C(=O)O)cc1)[C@H]1CC=C[C@@H]21 | 3.98 µM (active) | –
CC(=O)c1ccc(S(=O)(=O)N2CCC(Oc3ccc(-n4cnnn4)cc3)CC2)cc1 | inactive | –
Cc1c(C)n(Cc2ccc(Cl)cc2)c2ccc(C(=O)N3CCN(c4ccccc4F)CC3)cc12 | inactive | –
Cc1nc2cnc(N3CCN(C)CC3)nc2n(CCC#N)c1=O | inactive | –
Cc1ccccc1NC(=O)Cn1c(=O)n(CCc2ccccc2)c(=O)c2ccccc21 | inactive | –
NC[C@@H]1O[C@H](O[C@@H]2[C@H](O[C@@H]3O[C@H](CO)[C@@H](COC[C@H]4O[C@@H](CN)[C@@H](O)[C@@H](O)[C@@H]4N)[C@@H]3O)[C@@H](O)[C@@H](N)C[C@H]2N)[C@@H](N)[C@H](O)[C@@H]1O | – | -0.462% [at 12 µM]
CC[C@H](C)[C@H](NC(=O)[C@H](CCCNC(=N)N)NC(=O)[C@H](CCCNC(=N)N)NC(=O)[C@H](CC(C)C)NC(=O)[C@H](Cc1ccccc1)NC(=O)CNC(=O)CNC(=O)[C@@H](N)Cc1ccc(O)cc1)C(=O)N[C@@H](CCCNC(=N)N)C(=O)N1CCC[C@H]1C(=O)N[C@@H](CCCCN)C(=O)N[C@@H](CC(C)C)C(=O)N[C@@H](CCCCN)C(=O)N[C@@H](Cc1c[nH]c2ccccc12)C(=O)N[C@@H](CC(=O)O)C(=O)N[C@@H](CC(N)=O)C(=O)N[C@@H](CCC(N)=O)C(=O)O | inactive | –
O=C(O)c1c(Br)c(Br)c(Br)c(Br)c1C1c2ccc(O)cc2Oc2cc(O)ccc21 | 1.12 µM (active) | –
CCN(C(=O)COC(=O)CCC(=O)c1cccs1)C1CCCCC1 | inactive | –
C=C(C)C(=O)Nc1cccc(C2=NOC3(C2)C[C@H](C(N)=O)N(C(=O)C(c2ccccc2)c2ccccc2)C3)c1 (stereo partly specified) | 25.1 µM (active) | –
O=c1cc(-c2ccc(O)c(O)c2)oc2cccc(O)c12 | 6.31 µM (active) | –
Cc1cccc(C)c1NC(=O)NC1=CCCN1C | – | 0.19% [at 19.4 µM]
C(=Nc1ccc(/C=C/c2ccnc3ccccc23)cc1)Nc1ccc(/C=C/c2ccnc3ccccc23)cc1 | inactive | –
NCCC(=O)c1ccccc1N | – | 1.11% [at 19.4 µM]
CC(=O)Nc1ccc(NC(=O)C2CCCN2S(=O)(=O)c2cccc(C(F)(F)F)c2)cc1 (stereo unspecified) | inactive | –
CC[C@H](C)[C@H](NC(=O)[C@@H](N)CCC(=O)O)C(=O)N[C@@H](CC(C)C)C(=O)N[C@@H](CC(=O)O)C(=O)N[C@H](C(=O)N1CCC[C@H]1C(=O)N[C@@H](CO)C(=O)N[C@H](C(=O)O)[C@@H](C)O)C(C)C | inactive | –

Structure (SMILES) | Potency | activity, negative = inhibition
CCOC(=O)Cn1c(=O)sc2cccc(Cl)c21 | – | -6.5% [at 12 µM]
CN1CCN(C(=O)c2cnn(-c3ccccc3)c2NC(=O)c2ccc([N+](=O)[O-])cc2)CC1 | inactive | –
C=CC1=C(C(=O)O)N2C(=O)[C@@H](NC(=O)/C(=N\OCC(=O)O)c3csc(N)n3)[C@H]2SC1 | 50.1 µM (active) | –
COc1cccc(Nc2ncc3ncc(=O)n(C4CC4)c3n2)c1 | inactive | –
COc1ccc(Cl)cc1NC(=O)CCC(=O)c1ccc(C)cc1 | inactive | –
COc1cc(OC)c(/C=C/c2ccnc3ccccc23)c(OC)c1 | inactive | –
Cc1cccc(CN2Cc3cccc4c3[C@H](C=CC4)CC2=S)c1 | inactive | –
O=C(/C=C/c1cccc(F)c1)NC1CC1 | – | 10.9% [at 19.4 µM]
Cc1ccc(C)c(Nc2nnc(-c3ccc(C)c(S(=O)(=O)N4CCCCC4)c3)c3ccccc23)c1 | 79.4 µM (active) | –
CS(=O)(=O)N1CCC2(CCN(c3ccncc3)CC2)CC1 | inactive | –
COc1ccc(CCC(=O)c2c(O)cc(OC3OC(CO)C(O)C(O)C3O[C@@H]3OC(C)C(O)C(O)C3O)cc2O)cc1O (stereo partly specified) | inactive | –
Cn1cc(-c2nc3cnc(N4CCNCC4)nc3n(CCc3ccccc3)c2=O)c2ccccc21 | inactive | –
C[C@]12CC[C@@H]3C(=CCc4cc(O)ccc43)[C@@H]1CCC2=O | – | -6.88% [at 12 µM]
COc1ccc(Br)cc1/C=N/Nc1ccc(S(=O)(=O)Nc2ccccc2C(=O)O)cc1[N+](=O)[O-] | 39.8 µM (active) | –
CCc1ccc2oc(-c3ccc(C)c(NC(=O)/C=C/c4ccco4)c3)nc2c1 | inactive | –
CN(C)c1cccc2ccccc12 | inactive | –
Oc1ccc(Cl)c2c1CCC2 | – | 2.83% [at 19.4 µM]
COC1C[C@@H](O[C@@H]2C(C)C(=O)OC(C)C(C)C(O)C(C)C(=O)[C@@]3(CO3)CC(C)C(OC3OC(C)CC(N(C)C)C3O)C2C)OC(C)[C@@H]1O (stereo partly specified) | inactive | –
CNc1ncnc2ccc(-c3cccc(NS(C)(=O)=O)c3)cc12 | inactive | –
O=C(CN1CCN(S(=O)(=O)c2cc(Cl)ccc2Cl)CC1)c1ccc(O)c(O)c1 | 28.2 µM (active) | –

Reference: PubChem BioAssay AID588579 (National Center for Advancing Translational Sciences (NCATS), 2011)
